NPC1 prom act: NPC1 promoter activation; 320,000 tested, 2.4% active; Potency, µM (titrated, usually from 9.22 µM), for the others: top-dose activation, hits mostly activators; Huh7 NPC1 promoter luciferase reporter, 24 h; AID 485313; further: % of control where 0% means no effect; nearly all actives have a fitted effect of over 60% in size
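NPC1 promoter–luciferase Huh7 cells; 24 h compound; luminescence.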
SMN2 splice enh: enhancers of SMN2 splice variant expression | HEK293 SMN2-luciferase splicing reporter, luminescence, 30-36 h | Potency, µM (series often up to 46.1 µM), for the others: top-dose activity change, positive = activation, hits mostly activators | 210,000 tested, 2.8% active; further: % of control where 0% means no effect; nearly all actives have a fitted effect of over 55% in size
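HEK293 cells carry an SMN2 […]–luciferase reporter in which exon 7 inclusion puts luciferase in frame. Cells were plated 10-12 h before compound addition, then incubated 30-36 h at 37C. ONE-Glo luminescence was read; sodium butyrate at 4.5 mM final served as control.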
FLuc modulator: firefly luciferase modulation, counter-screen for miR-21 project; P08659; purified FLuc, Km substrates, luminescence inhibition; Potency, µM (highest dose often 57.5 µM), for the others: at the top dose activity change, negative = inhibition, usual class: inhibitors; 360,000 tested, 6.9% active;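 further: plate controls were vehicle for no effect and reference inhibitor for full effect; nearly all actives have a fitted effect of over 55% in size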
Target sequence (P08659 whole entry, looked up): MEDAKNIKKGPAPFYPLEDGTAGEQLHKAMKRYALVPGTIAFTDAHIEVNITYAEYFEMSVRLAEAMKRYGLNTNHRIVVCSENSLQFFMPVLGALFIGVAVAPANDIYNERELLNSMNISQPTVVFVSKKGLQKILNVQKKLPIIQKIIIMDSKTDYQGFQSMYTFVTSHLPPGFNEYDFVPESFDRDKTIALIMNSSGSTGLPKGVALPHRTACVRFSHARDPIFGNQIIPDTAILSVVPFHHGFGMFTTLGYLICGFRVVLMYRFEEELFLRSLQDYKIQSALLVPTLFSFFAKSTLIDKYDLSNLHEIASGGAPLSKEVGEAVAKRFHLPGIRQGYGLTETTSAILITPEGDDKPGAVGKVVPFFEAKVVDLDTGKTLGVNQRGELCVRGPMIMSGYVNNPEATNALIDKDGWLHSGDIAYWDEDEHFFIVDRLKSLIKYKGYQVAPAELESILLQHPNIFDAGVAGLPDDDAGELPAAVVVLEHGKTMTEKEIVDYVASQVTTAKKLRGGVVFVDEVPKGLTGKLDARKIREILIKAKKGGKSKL
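Biochemical qHTS of compounds, final roughly 60 µM downward over six points, against 10 nM purified firefly luciferase using Km concentrations of substrates (10 uM D-luciferin, 10 uM ATP) in Tris acetate pH 7.5 buffer; luminescence output.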
Rab9 prom act: Rab9 promoter activation; 320,000 tested, 2.8% active; AID 485297; Huh7 Rab9 promoter-luciferase reporter, luminescence, 24 h; Potency, µM (titrated, usually from 9.22 µM), without a hit: at the highest dose activation, negative = inhibition, hits mostly activators; further: % of control where 0% means no effect; nearly all actives have a fitted effect of over 60% in size
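Measured in stably transfected Huh7 cells bearing a Rab9 promoter–luciferase construct: 24 h compound treatment at 37 °C, followed by luminescence detection.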
ELG1 repair inh: ELG1-dependent DNA repair inhibition; HEK293T ELG1-luciferase reporter, luminescence, 16 h; DNA damage induced by 5-fluorouridine; Potency, µM (series often up to 46.1 µM), for inactives: top-dose activity change, negative = inhibition, usual class: inhibitors; 330,000 tested, 2.3% active; further: on the % scale 0 is the no-effect control and ±100 the full control effect; nearly all actives have a fitted effect of over 55% in size
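DMSO vehicle served as the neutral condition. Each well held 2,000 cells given 5-fluorouridine plus compound; after 16 hr at 37 °C/5% CO2, ONE-Glo was added and luciferase measured 30 min later.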
ELG1 genotox: inducers of genotoxicity in HEK293T ELG1-luciferase cells; HEK293T ELG1-luciferase reporter, luminescence, 16 h; Potency, µM (doses to about 46 µM), for the others: at the highest dose activity change, positive = activation, most hits filed as activators; AID 504466; 330,000 tested, 1.3% active; further: % of control where 0% means no effect; nearly all actives have a fitted effect of over 60% in size
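HEK293T cells expressing luciferase-tagged ELG1 were exposed to compound or DMSO vehicle for 16 hr at 37 °C and 5% CO2. Luciferase activity was then measured with ONE-Glo after 30 min at room temperature.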
An asterisk follows results filed as active; ? = inconclusive; nt = no result shown; [ ] = dose if it differs, or a comment. The list is not random: actives were taken first. Their share in the collection is about 9.4%. The call rests on the fitted dose curve; in most records, active means well fitted curve in the direction sought with a large enough effect; inconclusive means small, poorly fitted or top-dose-only effect, or another doubt; inactive means no such curve, though single readings can be large; an effect the other way counts as inactive or inconclusive. Potency means the concentration at half of the fitted maximal effect.

SMILES | NPC1 prom act | SMN2 splice enh | FLuc modulator | Rab9 prom act | ELG1 repair inh | ELG1 genotox
CC[C@]12c3[nH]c4ccc(Cl)cc4c3CCN1C(=O)[C@@H](CC(=O)NCc1cccc(C(F)(F)F)c1)C[C@@H]2C(=O)N1CCN(C(=O)C2CC2)CC1 | nt | nt | nt | nt | ? | -14.0%
O=C(Nc1ccccc1)c1ccc2nc(-c3ccco3)c(-c3ccco3)nc2c1 | -0.9% | 7.6% | 1.1% | -2.6% | 9.2µM* | -25.9%
COC(=O)c1cc(-c2c[nH]c3ccccc23)n[nH]1 | 1.1% | 13.8% | ? | -3.7% | 20.2% | 0.4%
Cc1cc(NC(=O)C2CCCN(S(=O)(=O)c3cccc4nonc34)C2)ccc1Br (stereo not drawn) | nt | -4.3% | 0.8% | nt | nt | nt
COc1cc(C(=O)Nc2cc(-c3cn4cccnc4n3)ccc2C)cc(OC)c1OC | 0.4% | 0.9% | 12µM* | ? | ? | 12.5%
Cc1ccc(/C=N/NC(=O)c2cc(-c3cccnc3)nc3ccccc23)cc1 | -25.8% | -38.3% | -16.7% | -14.0% | -13.3% | ?
O=C(Nc1cccc(C(=O)O)c1)/C(=C\C=C\c1ccccc1)NC(=O)c1ccccc1 | -0.9% | 0.7% | 13.5µM* | -3.8% | 1.9% | -1.8%
COc1cccc(-c2nn(C)c3sc(C(=O)NCc4ccc(OC)cc4OC)cc23)c1 | nt | -14.5% | -9.2% | nt | nt | nt
Cc1ccc(CSc2nc3ccncc3n2Cc2nc(-c3ccccc3C)oc2C)cc1 | nt | ? | 4.78µM* | nt | nt | nt
CCOc1ccccc1OCCCOc1ccc(C)cc1Cl | 26.8% | nt | 10.7µM* | ? | ? | 5.5%
COc1ccc(OC)c(CNc2ncnc3onc(C)c23)c1 | nt | nt | -6.5% | nt | nt | nt
O=C(COn1nnc2ccccc21)NCC1CCCCC1 | 18.3% | 20.2% | 16.9µM* | 19.3% | ? | 12.6µM*
CCOc1ccc(CNCc2c(C(=O)O)n(Cc3ccc(OC)cc3)c3ccccc23)cc1 | nt | nt | -12.8% | nt | nt | nt
CCOC(=O)c1c(C)[nH]c(C(=O)CSc2nccc(C)n2)c1C | 2.82µM* | 8.91µM* | ? | 2.82µM* | ? | ?
COc1ccc(C2CC(=O)N(C)c3ccccc3S2)cc1OC (stereo not drawn) | 25.2% | 21.5% | ? | 3.98µM* | ? | 18.3µM*
CN(C)S(=O)(=O)c1ccc2c(c1)N(CC(=O)NCc1ccccc1)C(=O)C1CCCCN21 (stereo not drawn) | nt | nt | -2.4% | nt | nt | nt
O=C(O)c1ccc(N/N=C/c2ccc(-c3ccccc3)cc2)cc1 | ? | 3.98µM* | 0.477µM* | 0.316µM* | ? | ?
COc1cc2c(cc1OC)C1O[C@](c3ccsc3)(C2)Oc2c1c(=O)oc1ccc(F)cc21 | 1.5%[1.84 µM] | nt | -8.1%[11.5 µM] | -6.5%[1.84 µM] | nt | nt
O=C(NCCc1c[nH]c2ccccc12)c1ccc(Br)o1 | nt | nt | nt | nt | ? | 5.2%
Cc1nn(-c2ccc(F)cc2)c(-n2cccc2)c1C(=O)NCCCN1CCN(c2cccc(Cl)c2)CC1 | nt | nt | -13.4% | nt | nt | nt
CCCc1cc(-c2ccc3c(c2)COc2c4ccccc4nn2-3)on1 | 2.82µM* | nt | 1.07µM* | 2.82µM* | ? | ?
COC1=C(OC)C(=O)c2ccccc2C1=O | -24.0%[46.1 µM] | -95.5% | nt | -42.1%[46.1 µM] | nt | nt
Cc1ccc(-c2cn3cccc(C)c3n2)cc1NS(=O)(=O)c1ccccc1 | nt | 23.5% | 16.9µM* | nt | nt | nt
COc1cccc(CN2CCN(C(=O)c3ccc(-c4ccccc4)cc3)CC2)c1 | 7.6% | -22.4% | 2.1% | -2.7% | ? | -8.0%
CCN(CC)CCCCCCCCOC(=O)c1cc(OC)c(OC)c(OC)c1 | -11.4%[46.1 µM] | 21.6% | 6.8% | -16.3%[46.1 µM] | ? | 18.3µM*

Compound activity as filed in PubChem.
